Screening data (PubChem BioAssay)
The entries come from a sample that favours hits as a whole.
nsP2pro primary: blocks chikungunya virus nsP2 protease peptide cleavage. Q8JUX6. FRET peptide cleavage, nsP2pro, fluorescence 1 h. Potency, µM (highest dose often 24.9 µM), usual class: inhibitors. actives 1.1% (n = 31,000). AID 1964107; calls by dose curve; also: nearly all actives have a fitted effect of over 60% in size
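Recombinant nsP2pro (150 nM) was preincubated with compound 15 min at room temperature in 10 mM Tris-HCl pH 8.0, 0.01% Tween 20. Peptide 2 FRET substrate (2.5 uM) was then added and fluorescence read after 1 h. Seven-point series, up to 25 uM.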
Hits are given with their value; i = inactive; [ ] = another dose, or the depositor's remark.

SMILES | nsP2pro primary
CCOc1ccc(-c2nc(-c3cccc4c3CCC4NCCO)no2)cc1OCC (centres undefined) | i
CC1OC(O[C@H]2CC[C@@]3(C)C(CC[C@]4(C)C3CC=C3C5CC(C)(C)CC[C@]5(C(=O)OC5OC(CO)C(OC6OC(COC7OCC(O)C(O)C7O)C(O)C(O)C6O)C(O)C5O)CC[C@]34C)C2(C)C)C(O)C(O)C1OC1OCC(OC2OCC(O)C(O)C2O)C(O)C1O (some centres undefined) | i[5.1 µM]
C=C1CCCC2(C)CCC(C(C)(C)OC3OC(C)C(O)C(O)C3OC(=O)/C(C)=C\C)CC12 (centres undefined) | i
COc1ccc(CN(C)Cc2ccoc2)cc1OCC(O)CN1CCCCC1 (centres undefined) | i
COC(=O)C1=CO[C@@H](O[C@@H]2O[C@H](CO)[C@@H](O)[C@H](O)[C@H]2O)[C@H]2[C@@H]1C=C[C@@]21C=C([C@H](C)O)C(=O)O1 | i
CC[C@H]1OC(=O)C[C@@H](O)[C@H](C)[C@@H](OC2OC(C)C(O)C(N(C)C)C2O)[C@@H](CCN2CCCCC2)C[C@@H](C)C(=O)/C=C/C(C)=C/[C@@H]1CN1CCCCC1 (some centres undefined) | i
CCCCCC/C=C\CCCCCCCC(=O)O | i
Cn1cc(-c2cnc(Nc3cccnc3)c3c2CCO3)cn1 | 8.91µM
CC(C)(C)OC(=O)N1CCN(c2ccc(NCc3cnc(-c4ccc(C#N)cc4)s3)cc2)CC1 | i
C=C1C(=O)O[C@@H]2CC(C)=C([C@@H](C)CCCO)[C@@H](OC(=O)C(C)C)[C@H]12 | i
O=C(NCC1(COc2ccc(C(F)(F)F)cn2)C[C@@H](O)[C@@H](O)C1)c1cnccn1 (some centres undefined) | i
COc1ccc(CCC(=O)N2CCC(Cc3nc(-c4ccc(OC)cc4)no3)CC2)cc1 | i
COC(=O)c1c(NC(=O)CCCOc2cccc(C)c2)sc2c1CCC(C)C2 (centres undefined) | i
C[C@@](Cc1ccc(O)c(O)c1)(NN)C(=O)O | 11µM
Cc1ccc(CN2CCc3nc(C(=O)Nc4cccnc4)oc3CC2)o1 | 10µM
Fc1ccc(-c2ccc(CNCCSc3nnnn3-c3ccccc3)o2)cc1 | 12.6µM
CC(C)CCNC(=O)C1CCCN(C2CCN(CCc3ccccc3)CC2)C1 (centres undefined) | i
COc1ccc(NC(=O)N[C@@H]2C=C[C@@H](c3c(C)nn(CCC#N)c3C)C2)cc1 | 12.6µM
Cc1ccc(Cc2c(C)nc3nc(SCC(=O)NCCN4CCNCC4)nn3c2C)cc1 | i
COc1cc(C(=O)O)ccc1OC1OC(CO)C(O)C(O)C1O (centres undefined) | i
Cc1cc(C)nc(NC(=S)N2CCN(c3ccc4cn(C)nc4c3)CC2)c1 | i
CCNC(=O)N[C@@H]1C=C[C@@H](c2c(C)nn(-c3ccc(C(F)(F)F)cc3)c2C)C1 | 11.2µM
c1cncc(-c2ccc(CNc3nc(C4CCCC4)nc4ccccc34)cc2)c1 | i
COc1ccccc1Oc1ccc(N(Cc2cccnc2)S(=O)(=O)CC(F)(F)F)cc1 | 11.1µM
COC(=O)C[C@H]1C(C)(C)[C@H](OC(C)=O)C2CC3=C4CC(=O)O[C@@H](c5ccoc5)[C@]4(C)CCC3[C@@]1(C)C2=O (some centres undefined) | i
SMILES | nsP2pro primary
CCOC(=O)c1c(Nc2ccccc2)nnc(-c2ccccc2)c1-c1ccccc1 | i
COC(=O)c1c(NC(=O)CCCOc2ccc(C(C)(C)C)cc2)sc2c1CCC(C)C2 (centres undefined) | i
CC1=C(C(=O)OCC2CCCCC2)C(c2ccccc2F)CC(=O)N1 (centres undefined) | i
COCC(=O)N[C@@H]1CN(Cc2cccn2C)C[C@H]1CO | i
O=C(Nc1ccc(Cl)cc1)N1CCC(c2ccccc2)C1 (centres undefined) | i
Cc1ccccc1Sc1ccc(/C=C2\SC(=S)NC2=O)cc1[N+](=O)[O-] | i
Cc1ccc(-c2cc(C(=O)N3CC[S+](=O)([O-])CC3)c3ccccc3n2)cc1C | i
O=C1CC(c2c(F)cccc2Cl)c2c(ccc3ccccc23)N1 (centres undefined) | i
C[C@]12C=CC(=O)C=C1CC[C@@H]1[C@@H]2[C@@H](O)C[C@@]2(C)[C@H]1CC[C@]2(O)C(=O)COP(=O)(O)O | i[5.1 µM]
Cc1ccc(-n2nc(C(C)(C)C)cc2NC(=O)Nc2cc(COc3cccnc3)[nH]n2)cc1 | i
CCCCc1ccc(CN2C[C@@H]3CC[C@H](C2)N(Cc2ccccn2)C3=O)s1 | i
Clc1ccc(CCCOCCCN2CCCCC2)cc1 | i
O=C1COCC2(CN(c3ccc(C(F)(F)F)cn3)C2)CN1c1ccccc1F | 11.2µM
COc1ccc(CN(C(=O)COc2ccccc2OC)C2CCS(=O)(=O)C2)cc1 (centres undefined) | i
Cc1cc(C)cc(N2CCN(C(=S)Nc3cc(C)cc(C)n3)CC2)c1 | i
COCC1CN(C)CC12CCN(Cc1cccnc1)CC2 (centres undefined) | i
CS(=O)(=O)c1ccc(CN2CCC(C(O)c3ccccn3)CC2)cc1 (centres undefined) | 11µM
O=S(=O)(NCCSc1nnnn1-c1ccccc1)c1ccc(F)cc1 | i
CCOC(=O)C1CCN(C(=O)Cn2ncc3c4ccccc4n(C)c3c2=O)CC1 | i
COC(=O)C1=CO[C@@H](O[C@@H]2O[C@H](CO)[C@@H](O)[C@H](O)[C@H]2O)[C@@H]2C(CO)=CC[C@]12O | i
COC1=C2C[C@H](C)C[C@H](OC)[C@H](O)[C@@H](C)/C=C(/C)[C@H](OC(N)=O)[C@@H](OC)/C=C\C=C(\C)C(=O)NC(=CC1=O)C2=O | 12.4µM
CCOc1ccc(NC(=O)c2c(NCc3cccnc3)sc3c2CCC(C)C3)cc1 (centres undefined) | 11.2µM
CCN(C)C(C)C(O)c1ccccc1 (centres undefined) | i
Cc1cc(C)nc(NC(=S)N2CCN(c3ccccn3)CC2)c1 | i
O=C1Nc2ccccc2/C1=C\c1ccc(O)c(F)c1 | i
SMILES | nsP2pro primary
O=C(c1ccncc1)N1CC(N(Cc2ccncc2)CC2CC2)C1 | i
CNc1nc(C)nc(N[C@H]2CCC[C@@H](C(=O)NCc3ccc(C#N)cc3C(F)(F)F)C2)n1 | i
COc1cccc(CNc2ccc(S(=O)(=O)Nc3ncc(C)s3)cc2)c1O | i
Cc1cc(C)nc(NC(=S)N2CCN(c3ncccn3)CC2)c1 | i
CCOc1cccc(CNc2ccc(O)cc2)c1OCc1ccccc1Cl | 11.2µM
NS(=O)(=O)c1ccc(NC(=O)Nc2ccc(F)cc2)cc1 | i
CCCN1CC2ON=C(C(=O)O)C2C1 (centres undefined) | 12.6µM
CCOc1cc(/C=C(\C#N)C(=O)Nc2ccc(OC)cc2)ccc1OCc1cc(=O)n2nc(CC)sc2n1 | i
Cc1ccc(OCC(=O)NCc2c(C)ncc3c2CCNC3)cc1C | i
CC(C)(C)c1ccc(CN2CC3(COCC2=O)CN(c2cnccn2)C3)cc1 | i
COC(=O)c1c(NC(=O)CCCOc2ccccc2C)sc2c1CCC(C)C2 (centres undefined) | i
COCC1CN(Cc2ccc(OC)cc2)CC12CCNCC2 (centres undefined) | i
CC1=NOC2(CCN(Cc3ccc(Cl)cc3)CC2)C1 | i
COc1ccc2c(O[C@H]3CC4C(=O)N(C)CCCC/C=C/[C@@H]5C[C@@]5(C(=O)NS(=O)(=O)C5CC5)NC(=O)[C@@H]4C3)cc(-c3nc(C(C)C)cs3)nc2c1C (some centres undefined) | i
O=C(Nc1ccc([N+](=O)[O-])cc1)Nc1ccc([N+](=O)[O-])cc1 | i
CC(=O)Nc1ccccc1 | i
NC(N)=NCCC[C@@H](N)C(=O)N[C@@H](CCCN=C(N)N)C(=O)N1CCC[C@H]1C(=O)N1C[C@H](O)C[C@H]1C(=O)NCC(=O)N[C@@H](Cc1cccs1)C(=O)N[C@@H](CO)C(=O)N1Cc2ccccc2C[C@@H]1C(=O)N1[C@H](C(=O)N[C@@H](CCCN=C(N)N)C(=O)O)C[C@@H]2CCCC[C@@H]21 | i
CC(C)(C)c1ccc(-c2nc3c(N4CCN(Cc5ccc6nccnc6c5)CC4)cccc3[nH]2)cc1 | i
